# PI5P4K alpha inh – qHTS for Inhibitors of phosphatidylinositol 5-phosphate 4-kinase (PI5P4K). Phosphatidylinositol 5-phosphate 4-kinase type-2 alpha (Homo sapiens), P48426. PI5P4Kalpha enzyme, ADP-Glo luminescence, 60 min; hits give low values. max response, %. 330,000 tested, 1.2% active. AID 652105, 2013; active means max response of -50% or lower; inconclusive means between -30% and -50%; inactive means -30% or higher; further: value at the top dose of about 77 µM; on the % scale 0 is the no-effect control and ±100 the full control effect
#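 ADP-Glo luminescence end-point read after a 60 min room-temperature kinase reaction of PI5P4Kalpha plus substrate, initiated with ATP at 5 microM final. Buffer: 0.038 M HEPES pH 7.4, EGTA, 0.1% CHAPS, 5% DMSO.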
# POLH inh – qHTS for Inhibitors of Polymerase Eta. DNA polymerase eta (Homo sapiens), Q9Y253. recombinant Pol eta, fluorescent DNA replication assay. Potency, µM (top dose mostly 114 µM), for inactives: at the highest dose activity change, negative = inhibition, most hits filed as inhibitors. AID 588591, 2011. 390,000 tested, 1.2% active; further: potency means the concentration at half of the fitted maximal effect; on the % scale 0 is the no-effect control and ±100 the full control effect
#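 Pol eta (10 nM) was preincubated with compounds for 15 min at room temperature, after which fluorescent replication substrate (50 nM final) was added to start the reaction. Fluorescence was read kinetically at 0 and 10 min.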
# Pol iota inh – qHTS for Inhibitors of Polymerase Iota; Pol iota fluorescent replication assay, 10 min; Potency, µM (highest dose often 115 µM), inactives show at the top dose activity, negative = inhibition, actives largely listed as inhibitors; 390,000 tested, 1% active; AID 588590, 2011; further: potency means the concentration at half of the fitted maximal effect
#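 Pol iota at 10 nM preincubated 15 min with compounds at room temperature; reaction started with fluorescent substrate, 50 nM final. Fluorescence read kinetically at 0 and 10 min; buffer-only wells as negative control.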
# WRN helicase inh – qHTS for Inhibitors of WRN Helicase; Bifunctional 3'-5' exonuclease/ATP-dependent helicase WRN (Homo sapiens), Q14191; Potency, µM (highest dose often 114 µM), for the others: at the top dose activity change, negative = inhibition, actives largely listed as inhibitors; 360,000 tested, 0.46% active; WRN helicase unwinding, fluorescent forked duplex, kinetic; further: potency means the concentration at half of the fitted maximal effect; on the % scale 0 is the no-effect control and ±100 the full control effect; nearly all actives have a fitted effect of over 55% in size
# Target sequence (Q14191 whole entry, looked up): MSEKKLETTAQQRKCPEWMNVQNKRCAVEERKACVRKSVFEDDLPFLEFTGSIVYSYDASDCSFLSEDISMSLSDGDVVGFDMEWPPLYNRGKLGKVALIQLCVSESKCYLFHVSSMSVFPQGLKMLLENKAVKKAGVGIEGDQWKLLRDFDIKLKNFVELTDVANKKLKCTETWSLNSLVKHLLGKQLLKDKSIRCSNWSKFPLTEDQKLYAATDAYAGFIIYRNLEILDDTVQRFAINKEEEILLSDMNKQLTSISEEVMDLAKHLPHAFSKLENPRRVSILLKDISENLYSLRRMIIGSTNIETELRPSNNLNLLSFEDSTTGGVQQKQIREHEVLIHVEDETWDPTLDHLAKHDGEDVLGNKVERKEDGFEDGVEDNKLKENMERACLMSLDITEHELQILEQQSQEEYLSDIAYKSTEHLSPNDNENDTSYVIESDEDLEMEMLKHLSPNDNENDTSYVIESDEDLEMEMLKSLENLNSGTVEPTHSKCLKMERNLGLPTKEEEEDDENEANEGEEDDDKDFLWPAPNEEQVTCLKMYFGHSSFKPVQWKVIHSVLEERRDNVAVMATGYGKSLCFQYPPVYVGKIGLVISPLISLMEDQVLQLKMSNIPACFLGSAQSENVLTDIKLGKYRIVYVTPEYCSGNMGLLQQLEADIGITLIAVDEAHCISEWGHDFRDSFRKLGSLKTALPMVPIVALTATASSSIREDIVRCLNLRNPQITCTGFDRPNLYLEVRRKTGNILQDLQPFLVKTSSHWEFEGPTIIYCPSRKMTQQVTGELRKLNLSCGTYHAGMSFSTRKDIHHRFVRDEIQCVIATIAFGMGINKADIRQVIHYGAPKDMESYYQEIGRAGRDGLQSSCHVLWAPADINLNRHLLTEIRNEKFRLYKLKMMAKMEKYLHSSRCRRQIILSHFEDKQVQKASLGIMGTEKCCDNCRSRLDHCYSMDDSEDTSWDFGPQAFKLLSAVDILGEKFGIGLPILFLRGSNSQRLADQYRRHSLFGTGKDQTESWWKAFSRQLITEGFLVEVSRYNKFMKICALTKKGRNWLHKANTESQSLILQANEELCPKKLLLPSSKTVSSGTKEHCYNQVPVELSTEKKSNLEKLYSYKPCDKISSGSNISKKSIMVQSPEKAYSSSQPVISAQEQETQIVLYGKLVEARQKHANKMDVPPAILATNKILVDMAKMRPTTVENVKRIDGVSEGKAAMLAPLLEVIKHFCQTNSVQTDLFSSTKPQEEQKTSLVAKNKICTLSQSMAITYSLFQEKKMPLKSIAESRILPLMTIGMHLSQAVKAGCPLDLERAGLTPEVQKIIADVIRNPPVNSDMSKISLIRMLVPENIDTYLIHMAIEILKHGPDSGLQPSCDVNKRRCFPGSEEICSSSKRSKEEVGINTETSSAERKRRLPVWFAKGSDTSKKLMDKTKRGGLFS
#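 Primary qHTS, 1536-well format. 20 nM WRN + compound, 15 min RT; start with 100 nM forked fluorophore/quencher duplex, 2 mM ATP (final); kinetic read ex 525/em 598 nm.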
# POLB inh – qHTS Assay for Inhibitors of DNA Polymerase Beta; 340,000 tested, 1.3% active; Potency, µM (doses to about 114 µM), inactives show at the highest dose activity change, negative = inhibition, actives largely listed as inhibitors; Pol beta primer extension/strand displacement, fluorescence kinetic; further: potency means the concentration at half of the fitted maximal effect; on the % scale 0 is the no-effect control and ±100 the full control effect
#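 Pol beta (10 nM) was preincubated with compound for 15 min at room temperature. The reaction was then started with 50 nM substrate and read immediately and after a further 10 min at room temperature.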
# Pol kappa inh – qHTS for Inhibitors of Polymerase Kappa | DNA polymerase kappa (Homo sapiens), Q9UBT6 | purified Pol kappa, fluorescent DNA synthesis assay, 10 min | Potency, µM (top dose mostly 107 µM), for inactives: top-dose activity, negative = inhibition, usual class: inhibitors | 400,000 tested, 0.53% active | AID 588579, 2011; further: potency means the concentration at half of the fitted maximal effect; on the % scale 0 is the no-effect control and ±100 the full control effect
#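 Pol kappa 10 nM + cpd, 15 min RT; start w/ substrate 50 nM final; fluorescence kinetic read, 0 and 10 min. Neg ctrl: buffer, no enzyme.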
# The depositor's hits bear a star; ? = inconclusive; / = no result given; ! = a repeat was not active; [ ] = another dose, or the depositor's remark. Sampled rows, rich in hits. Any-hit rate of the full collection: about 2.8%. Unless noted, the call rests on the fitted dose curve; in most records, active means well fitted curve in the direction sought with a large enough effect; inconclusive means small, poorly fitted or top-dose-only effect, or another doubt; inactive means no such curve, though single readings can be large; an effect the other way counts as inactive or inconclusive.
SMILES,PI5P4K alpha inh,POLH inh,Pol iota inh,WRN helicase inh,POLB inh,Pol kappa inh
COC(C(=O)C(O)C(C)O)C1Cc2cc3cc(OC4CC(OC5CC(O)C(O)C(C)O5)C(O)C(C)O4)c(C)c(O)c3c(O)c2C(=O)C1OC1CC(OC2CC(OC3CC(O)C(OC)C(C)O3)C(O)C(C)O2)C(O)C(C)O1 (centres undefined),-6,11µM*,22µM*,?,/,79µM*
OCCN=c1cc(-c2ccccc2)oc2ccc(Cl)cc12,0,2%,?,-5%,89µM*,-8%
CCC[C@@H]1CCCO[C@@](C(=O)NCc2cc(C)n(C)n2)(C(F)(F)F)C1,2,-19%,89µM*!,5%,/,?
CCCOc1ccc(/C=N/NC(=O)CSc2ccccn2)cc1OC,4,-12%,18%,-6%,79µM*,-22%
Cc1ccccc1NC(=O)Cn1nnc(S(=O)(=O)c2ccc(C(C)(C)C)cc2)c1N,-11,1%,?,-12%[11.6 µM],32µM*,-32%
Cc1nc(NC(=O)c2ccc(Br)o2)ccc1Br,-3,5%,8%,5%,0%,3%
N/C(=N\OC(=O)c1cccc2ccccc12)c1cccc([N+](=O)[O-])c1,/,-9%,?,-15%,50µM*,-31%
Cc1ccc(C(=O)OCc2nc3ccsc3c(=O)[nH]2)o1,1,20%,?,-27%,/,-14%
COc1ccc2nc(C)cc(SCC(=O)N/N=C/c3cccc4ccccc34)c2c1,/,?,20%,5%,1%,0%
CCOc1ccccc1NCc1nnc2n1CCCCC2,/,-9%,6%,/,3%,-3%[60.1 µM]
C=CCOC(=O)C1=C[C@H](c2ccc(C(F)(F)F)cc2)C[C@H](OCCCCO)O1,-6,-3%,-15%,-2%,/,-12%
O=C1CSC(=S)N1Nc1ccccc1,-21,-9%,32µM*,?,/,-6%
CCCCc1cc(=O)oc2cc(C)cc(OC(C)C(=O)NC(Cc3c[nH]c4ccc(O)cc34)C(=O)O)c12 (centres undefined),1,0%,-20%,-1%,-30%,-21%
Cc1ccc(NC(=O)c2ccc(=O)n(Cc3ccccc3C)c2)c(C)c1,/,-11%,4%,/,18%,-2%[60.1 µM]
Cc1nnc2ccc(-c3ccc(NC(=O)c4ccco4)cc3)nn12,-15,?,-24%,-23%,18µM*,0%
COc1ccc2nc(NC(=O)c3nc(SCc4ccccc4F)ncc3Cl)sc2c1,/,-15%,8%,/,1%,?
Cc1ccc(S(=O)(=O)c2nnn3c2nc(NC2CCN(Cc4ccccc4)CC2)c2ccccc23)cc1C,-23,-19%,45µM*,-7%,1%,?
O=Cc1ccc(C(=O)OCC(=O)NCc2ccco2)cc1,-53*,?,23%,-18%,/,-10%
O=[N+]([O-])c1ccc(-c2nc(NCc3ccccc3)c3ccccc3n2)cc1,1,79µM*,46%,-9%[57.1 µM],1%,-16%
COc1cc(C=C2C(=O)c3ccccc3C2=O)cc(OC)c1OC,4,-2%,89µM*,-4%,0%,-11%
S=c1[nH]nc(-c2ccccc2Cl)n1/N=C/C=C/c1ccco1,-60*,50µM*,?,?,20µM*,79µM*
COc1ccc(C(=O)Nc2nc3c(s2)CCc2cc(OC)ccc2-3)cc1,/,/,29%,/,-25%,-5%
CCCCOc1ccc(CC(=O)N(C)O)cc1,/,/,53%,/,/,-5%
O=C(NNc1cc(Br)c(O)c(Br)c1)c1ccccc1,-91*,5%,22µM*,-30%[57.1 µM],-5%,?
CCOc1ccc(C2CC(=O)n3nc(-c4ccc(C)cc4)nc3S2)cc1 (centres undefined),/,-2%,2%,/,22%,2%
SMILES,PI5P4K alpha inh,POLH inh,Pol iota inh,WRN helicase inh,POLB inh,Pol kappa inh
O=C(CCl)N1c2ccccc2Sc2ccc3ccccc3c21,0,14µM*,/,-16%,/,/
CC(=O)c1ccc(S(=O)(=O)Nc2ccc(-c3ccc(N4CCCCCC4)nn3)cc2)cc1,/,-11%,11%,/,-2%,-1%[60.1 µM]
Cc1ccc(C(C2=C(O)CC(C)(C)CC2=O)C2C(=O)CC(C)(C)CC2=O)s1 (centres undefined),?,4%,-17%,56µM*,2%,-13%
C=CCN1C(=O)/C(=C2/Sc3ccccc3N2CC)SC1=S,3,-4%,16%,12%,?,-6%
CC(=O)Nc1cccc(-c2cc(NC=O)c3ncc(-c4ccc(C(C)=O)cc4)n3c2)c1,-51*,/,/,-21%,/,/
O=C(Nc1nc(-c2ccccc2)cs1)c1ccc(=O)[nH]c1,2,-15%,147%,-6%,1%,-2%
O=C(CSc1nnc(NC(=O)C2CC(=O)N(c3ccccc3)C2)s1)NCC1CCCO1 (centres undefined),-25,-26%,2%,-12%,66%,-7%
CCOC(=O)Cc1csc(NC(=O)c2sc3nc4c(C)cc(C)cc4cc3c2N)n1,/,?,50µM*,-8%[11.6 µM],32µM*,-20%
CCOc1ccc(C(=O)NCC(c2ccc3c(c2)OCO3)N2CCN(c3ccccc3F)CC2)cc1 (centres undefined),/,-24%,6%,/,-1%,-4%[60.1 µM]
COc1cc(/C=N/n2c(-c3ccccc3)n[nH]c2=S)cc(OC)c1O,-22,-21%,14%,-10%,-16%,-11%
CC1CCN(c2ccc(C(=O)O)cc2N)CC1,?,18µM*,?,-13%[57.1 µM],?,-17%
Cc1c(Br)ccc(NC(=O)Cn2nc(-c3cccs3)ccc2=O)c1C,8,-25%,50µM*,0%[11.6 µM],18µM*,-9%
O=c1cc(CSc2ccc(Cl)cc2)[nH]c2[nH]n(-c3ccccc3)c(=O)c12,?,-16%,?,-20%,40µM*,?
CC1CC(=O)N(CC(=O)Nc2ccc(OC(F)(F)F)cc2)c2ccccc2S1 (centres undefined),/,-24%,24%,/,-9%,-6%
